Results reported in PubChem BioAssay AID1347146 (National Center for Advancing Translational Sciences (NCATS), 2019).
“And” between values parts separate entries of the source, which are not always exact repeats. Identical values can stand only once. Records with an inconclusive call do not appear. A call without a number means that no potency is given here. The source made the active and inactive calls. Calls follow the shape of the dose curve; as a rule, active = well fitted inhibition curve with a large enough effect; inconclusive = small, poorly fitted or top-dose-only effect; inactive = no such curve, though single readings can be large or run the other way.

Target: Nicotinamide N-methyltransferase (Homo sapiens) (UniProt P40261)
Sequence (P40261 whole entry, looked up): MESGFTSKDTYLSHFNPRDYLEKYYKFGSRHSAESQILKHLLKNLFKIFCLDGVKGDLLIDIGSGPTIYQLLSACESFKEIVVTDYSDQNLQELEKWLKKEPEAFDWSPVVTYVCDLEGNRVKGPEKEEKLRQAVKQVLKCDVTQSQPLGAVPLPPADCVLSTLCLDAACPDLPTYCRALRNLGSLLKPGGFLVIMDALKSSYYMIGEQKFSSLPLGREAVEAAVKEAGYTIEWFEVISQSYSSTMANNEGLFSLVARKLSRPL
Assay: qHTS Assay for Inhibitors of N-terminal methyltransferase 1 (NTMT1): NNMT MTaseGlo counterscreen assay
Settings: NNMT enzyme, MTase-Glo luminescence counterscreen; series mostly up to 57.1 µM
Method in brief: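 Luminescent MTase-Glo read-out of SAH from nicotinamide methylation: 1 µM nicotinamide, 100 µM SAM, 125 nM NNMT, 30 min RT after ~15 min compound preincubation. Values normalized to no-enzyme/DMSO controls, Hill-fitted.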
Potency is read from the fitted curve at half-maximal effect.

Row | SMILES | Potency
1 | CC(CN1c2ccccc2Sc2ccccc21)N(C)C (configuration not stated) | inactive
2 | C[C@](Cc1ccc(O)c(O)c1)(NN)C(=O)O | inactive
3 | O=C1Cc2c([nH]c3ccc(Br)cc23)-c2ccccc2N1 | inactive
4 | CN(C)CCCN1c2ccccc2Sc2ccc(Cl)cc21 | inactive
5 | S=C(S)N1CCCC1 | 25.1 µM (active)
6 | O=[N+]([O-])c1ccc(-c2nc(-c3ccc(F)cc3)c(-c3ccncc3)[nH]2)cc1 | inactive
7 | Oc1ccc(C2CNCc3sccc32)cc1O (configuration not stated) | 35.5 µM (active)
8 | COc1ccc(C(=O)/C(Cc2cc(OC)c(OC)c(OC)c2)=C(\C(=O)O)c2ccc3c(c2)OCO3)cc1 | inactive
9 | O=C(/C=C/c1ccc(O)cc1)c1ccc(O)cc1O | inactive
10 | CC[n+]1c(/C=C/C=C2/N(C)c3ccccc3C2(C)C)sc2ccccc21 | 15.8 µM (active)
11 | Cc1ccccc1CNc1ncnc2c1ncn2[C@@H]1O[C@H](CO)[C@@H](O)[C@H]1O | inactive
12 | CCN1C(=O)C=CC1=O | inactive
13 | NCC(O)C1CCCCCCC1 (configuration not stated) | inactive
14 | CC(C)NC[C@@H](O)c1ccc(O)c(O)c1 | inactive
15 | COc1ccccc1N1CCN(CCN2C(=O)CC3(CCCC3)CC2=O)CC1 | inactive
16 | O=C(Nc1ccc([N+](=O)[O-])cc1Cl)c1cc(Cl)ccc1O | inactive
17 | C[C@H](Cc1ccc(O)c(O)c1)[C@@H](C)Cc1ccc(O)c(O)c1 | 22.4 µM (active) and 25.1 µM (active)
18 | CCNC(=O)[C@H]1O[C@H](n2cnc3c(N)nc(NCCc4ccc(CCC(=O)O)cc4)nc32)[C@@H](O)[C@@H]1O | inactive
19 | Cc1cc(C)c(/C=C2\C(=O)Nc3ccccc32)[nH]1 | inactive

Row | SMILES | Potency
20 | O=c1cc(-c2ccccc2)oc2c(O)c(O)ccc12 | inactive
21 | NC[C@@H]1O[C@H](c2ccccc2)Cc2c1ccc(O)c2O | inactive
22 | Oc1ccc(O)cc1 | 39.8 µM (active)
23 | Oc1cc(O)c2c(c1)O[C@H](c1ccc(O)c(O)c1)[C@@H](O)C2 | inactive
24 | CC(C)=CCNc1ncnc2c1ncn2[C@@H]1O[C@H](CO)[C@@H](O)[C@H]1O | inactive
25 | CN=c1nc(-c2ccccc2)n(-c2ccccc2)s1 | inactive
26 | Nc1nc(=S)c2ncn([C@H]3O[C@@H](CO)[C@@H](O)[C@@H]3O)c2[nH]1 | inactive
27 | Nc1nc(Cl)nc2c1ncn2[C@@H]1O[C@H](COP(=O)(O)OP(=O)(O)OP(=O)(O)O)[C@@H](O)[C@H]1O | inactive
28 | COc1cc2nc(N3CCCN(C)CC3)nc(NC3CCNCC3)c2cc1OC | inactive
29 | CN1CCN(CCCN2c3ccccc3Sc3ccc(Cl)cc32)CC1 | inactive
30 | O=c1ccc2ccc(O)c(O)c2o1 | inactive
31 | COc1cc2nc(N3CCCN(C)CC3)nc(NC3CCN(Cc4ccccc4)CC3)c2cc1OC | inactive
32 | OCC1OC(n2cnc3c(NO)ncnc32)C(O)C1O (configuration not stated) | inactive
33 | C[N+]1(C)CCC(OC(=O)C(c2ccccc2)c2ccccc2)CC1 | inactive
34 | Cc1nn(-c2ccccc2)c(C)c1/C=N/N1CCN(Cc2ccccc2)CC1 | inactive
35 | CC#C[C@]1(O)CC[C@H]2[C@@H]3CCC4=CC(=O)CCC4=C3[C@@H](c3ccc(N(C)C)cc3)C[C@@]21C | inactive
36 | CC(C)(C)c1ccc(S(=O)(=O)/C=C\C#N)cc1 | 11.2 µM (active)
37 | O=c1c(O)c(-c2ccc(O)c(O)c2)oc2cc(O)cc(O)c12 | inactive
